Our source for the inhibition values is ChEMBL document CHEMBL1961873, “Compounds: GSK PKIS; Assays: Nanosyn kinase panel” (2012).

Test [1] deals with Mitogen-activated protein kinase kinase kinase kinase 4 (Homo sapiens) (UniProt O95819). To be noted: at 1 µM.
Test [2] concerns the target Dual specificity mitogen-activated protein kinase kinase 1 (Homo sapiens) (UniProt Q02750). To be noted: at 0.1 µM.
Test [3] shares this target. To be noted: at 1 µM.
Test [4] concerns the target Misshapen-like kinase 1 (Homo sapiens) (UniProt Q8N4C8). The following applies: at 0.1 µM.
The target is the same in test [5]. The following applies: at 1 µM.
Test [6] deals with T1, Serine/threonine-protein kinase 4 (Homo sapiens) (UniProt Q13043).
T1 sequence (whole entry): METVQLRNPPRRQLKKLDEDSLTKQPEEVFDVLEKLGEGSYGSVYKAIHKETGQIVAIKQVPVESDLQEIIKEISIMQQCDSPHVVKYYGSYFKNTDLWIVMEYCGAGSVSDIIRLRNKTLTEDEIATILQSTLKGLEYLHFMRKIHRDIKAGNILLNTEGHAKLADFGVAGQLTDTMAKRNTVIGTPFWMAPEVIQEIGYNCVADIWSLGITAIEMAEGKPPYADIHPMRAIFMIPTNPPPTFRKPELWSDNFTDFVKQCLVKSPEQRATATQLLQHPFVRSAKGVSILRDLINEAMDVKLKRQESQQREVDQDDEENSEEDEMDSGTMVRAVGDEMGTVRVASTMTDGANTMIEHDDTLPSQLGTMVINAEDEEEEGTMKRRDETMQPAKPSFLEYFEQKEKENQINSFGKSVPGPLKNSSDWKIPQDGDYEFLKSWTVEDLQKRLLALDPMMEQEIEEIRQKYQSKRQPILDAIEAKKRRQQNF
To be noted: at 0.1 µM.

Test [7] has as its target T1, Serine/threonine-protein kinase 4 (Homo sapiens). The following applies: at 1 µM.
The target in test [8] is T2, Serine/threonine-protein kinase 3 (Homo sapiens) (UniProt Q13188).
T2 sequence (whole entry): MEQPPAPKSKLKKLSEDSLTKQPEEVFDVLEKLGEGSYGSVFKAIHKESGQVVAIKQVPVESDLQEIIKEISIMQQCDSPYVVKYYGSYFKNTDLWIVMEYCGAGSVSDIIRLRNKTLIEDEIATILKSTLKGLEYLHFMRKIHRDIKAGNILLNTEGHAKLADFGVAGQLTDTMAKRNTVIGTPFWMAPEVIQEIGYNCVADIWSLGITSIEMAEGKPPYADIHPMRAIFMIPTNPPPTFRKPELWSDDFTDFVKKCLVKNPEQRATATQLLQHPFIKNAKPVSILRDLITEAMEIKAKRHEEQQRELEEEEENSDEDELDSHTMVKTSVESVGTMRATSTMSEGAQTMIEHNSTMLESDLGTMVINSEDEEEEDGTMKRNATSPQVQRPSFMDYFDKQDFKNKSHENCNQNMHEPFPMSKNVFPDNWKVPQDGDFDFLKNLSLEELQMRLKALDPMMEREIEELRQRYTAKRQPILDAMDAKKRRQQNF
To be noted: at 0.1 µM.

The target in test [9] is T2, Serine/threonine-protein kinase 3 (Homo sapiens). To be noted: at 1 µM.
Test [10] has as its target Serine/threonine-protein kinase 26 (Homo sapiens) (UniProt Q9P289). To be noted: at 0.1 µM.

Serine/threonine-protein kinase 26 (Homo sapiens), sequence (Q9P289 2-416 limits assumed): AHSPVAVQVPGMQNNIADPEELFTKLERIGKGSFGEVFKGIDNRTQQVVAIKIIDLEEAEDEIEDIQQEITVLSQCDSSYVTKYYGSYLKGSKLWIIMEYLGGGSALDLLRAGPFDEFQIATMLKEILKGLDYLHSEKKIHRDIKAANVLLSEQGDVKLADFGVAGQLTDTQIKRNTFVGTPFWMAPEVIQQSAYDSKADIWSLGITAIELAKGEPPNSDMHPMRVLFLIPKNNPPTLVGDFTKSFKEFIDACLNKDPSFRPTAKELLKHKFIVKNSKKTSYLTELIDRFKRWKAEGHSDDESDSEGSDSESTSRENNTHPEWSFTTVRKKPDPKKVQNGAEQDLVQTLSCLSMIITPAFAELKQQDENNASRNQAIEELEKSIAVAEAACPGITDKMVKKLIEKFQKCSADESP
Misshapen-like kinase 1 (Homo sapiens), sequence (Q8N4C8 whole entry, looked up): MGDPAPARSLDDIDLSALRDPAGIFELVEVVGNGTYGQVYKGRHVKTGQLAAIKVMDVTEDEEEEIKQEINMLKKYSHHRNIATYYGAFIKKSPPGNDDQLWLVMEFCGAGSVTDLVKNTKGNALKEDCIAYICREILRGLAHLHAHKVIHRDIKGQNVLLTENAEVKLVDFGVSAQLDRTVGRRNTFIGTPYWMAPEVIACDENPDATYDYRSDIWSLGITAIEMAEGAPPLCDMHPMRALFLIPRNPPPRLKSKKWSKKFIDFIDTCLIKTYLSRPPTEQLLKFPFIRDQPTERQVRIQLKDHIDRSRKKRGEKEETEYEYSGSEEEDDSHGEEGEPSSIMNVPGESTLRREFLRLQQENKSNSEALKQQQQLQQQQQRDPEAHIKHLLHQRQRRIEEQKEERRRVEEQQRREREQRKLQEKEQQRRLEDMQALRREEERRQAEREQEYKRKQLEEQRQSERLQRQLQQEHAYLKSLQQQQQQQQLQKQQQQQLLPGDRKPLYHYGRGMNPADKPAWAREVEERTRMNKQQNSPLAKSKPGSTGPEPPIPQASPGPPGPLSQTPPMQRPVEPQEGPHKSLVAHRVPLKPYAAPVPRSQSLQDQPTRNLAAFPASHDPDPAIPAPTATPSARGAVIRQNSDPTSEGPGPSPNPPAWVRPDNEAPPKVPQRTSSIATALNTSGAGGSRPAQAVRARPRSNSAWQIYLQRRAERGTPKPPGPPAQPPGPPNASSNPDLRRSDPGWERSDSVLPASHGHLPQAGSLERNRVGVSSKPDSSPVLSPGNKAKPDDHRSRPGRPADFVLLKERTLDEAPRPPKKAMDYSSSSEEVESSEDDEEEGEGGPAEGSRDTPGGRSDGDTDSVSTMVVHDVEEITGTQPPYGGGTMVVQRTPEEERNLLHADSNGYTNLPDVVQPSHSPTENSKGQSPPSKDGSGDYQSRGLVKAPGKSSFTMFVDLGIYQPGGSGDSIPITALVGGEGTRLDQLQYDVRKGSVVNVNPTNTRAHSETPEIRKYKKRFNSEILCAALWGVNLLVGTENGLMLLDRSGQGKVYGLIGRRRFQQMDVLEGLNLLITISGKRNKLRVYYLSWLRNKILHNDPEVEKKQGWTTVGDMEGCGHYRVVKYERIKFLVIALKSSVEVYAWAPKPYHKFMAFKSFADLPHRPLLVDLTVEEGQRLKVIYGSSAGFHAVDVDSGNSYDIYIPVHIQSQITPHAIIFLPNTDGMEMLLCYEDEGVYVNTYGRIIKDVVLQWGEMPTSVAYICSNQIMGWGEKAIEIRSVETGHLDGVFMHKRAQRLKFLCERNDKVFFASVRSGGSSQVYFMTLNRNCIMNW
Dual specificity mitogen-activated protein kinase kinase 1 (Homo sapiens), sequence (Q02750 whole entry): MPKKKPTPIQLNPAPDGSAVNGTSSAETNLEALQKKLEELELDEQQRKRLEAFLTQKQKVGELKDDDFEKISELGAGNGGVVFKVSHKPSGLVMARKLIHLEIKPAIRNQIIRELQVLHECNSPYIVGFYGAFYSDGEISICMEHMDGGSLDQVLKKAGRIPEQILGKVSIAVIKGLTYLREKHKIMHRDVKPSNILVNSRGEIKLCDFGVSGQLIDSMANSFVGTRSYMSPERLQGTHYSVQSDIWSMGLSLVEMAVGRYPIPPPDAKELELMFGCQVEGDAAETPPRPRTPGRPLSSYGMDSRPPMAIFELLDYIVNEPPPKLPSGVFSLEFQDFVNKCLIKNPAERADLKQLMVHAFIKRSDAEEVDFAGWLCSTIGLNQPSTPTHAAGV
Mitogen-activated protein kinase kinase kinase kinase 4 (Homo sapiens), sequence (O95819 2-1239 limits assumed): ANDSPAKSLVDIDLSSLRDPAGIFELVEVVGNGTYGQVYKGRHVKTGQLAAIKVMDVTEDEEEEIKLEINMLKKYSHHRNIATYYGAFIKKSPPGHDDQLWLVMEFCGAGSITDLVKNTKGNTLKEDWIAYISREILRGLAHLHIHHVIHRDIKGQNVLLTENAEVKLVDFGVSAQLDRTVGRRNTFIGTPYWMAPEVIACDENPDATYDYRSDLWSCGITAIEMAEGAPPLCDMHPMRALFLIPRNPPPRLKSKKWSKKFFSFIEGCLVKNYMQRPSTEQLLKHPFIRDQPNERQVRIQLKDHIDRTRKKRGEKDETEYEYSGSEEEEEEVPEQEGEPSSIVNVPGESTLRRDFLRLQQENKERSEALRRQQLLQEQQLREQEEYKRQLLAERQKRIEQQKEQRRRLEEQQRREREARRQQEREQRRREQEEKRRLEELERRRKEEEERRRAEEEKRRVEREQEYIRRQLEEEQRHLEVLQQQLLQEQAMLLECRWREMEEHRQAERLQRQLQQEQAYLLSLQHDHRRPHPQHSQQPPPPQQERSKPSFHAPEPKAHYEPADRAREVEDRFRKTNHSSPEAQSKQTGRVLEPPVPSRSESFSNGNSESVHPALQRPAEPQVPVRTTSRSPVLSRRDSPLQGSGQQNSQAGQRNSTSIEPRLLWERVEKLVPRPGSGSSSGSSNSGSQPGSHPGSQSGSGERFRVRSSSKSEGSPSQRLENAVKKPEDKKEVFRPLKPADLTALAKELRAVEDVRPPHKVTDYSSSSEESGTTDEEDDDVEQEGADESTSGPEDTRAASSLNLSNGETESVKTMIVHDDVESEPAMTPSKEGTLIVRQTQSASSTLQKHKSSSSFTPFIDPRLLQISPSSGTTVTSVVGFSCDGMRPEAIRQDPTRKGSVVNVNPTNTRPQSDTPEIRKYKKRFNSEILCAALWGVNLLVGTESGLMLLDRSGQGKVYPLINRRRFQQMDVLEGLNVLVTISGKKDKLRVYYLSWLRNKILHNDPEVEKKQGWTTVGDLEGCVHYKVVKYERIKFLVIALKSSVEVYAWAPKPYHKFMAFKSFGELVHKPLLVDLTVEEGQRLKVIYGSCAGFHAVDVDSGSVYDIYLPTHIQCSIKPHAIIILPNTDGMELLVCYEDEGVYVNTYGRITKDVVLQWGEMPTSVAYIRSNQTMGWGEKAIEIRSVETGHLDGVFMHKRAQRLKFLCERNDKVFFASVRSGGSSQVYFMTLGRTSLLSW

As usually defined, the inhibition is the change of the read-out against control, counted positive when it falls. In the case of `[O-][S+]1CCN(Cc2ccc(-c3ccc4ncnc(Nc5ccc(OCc6cccc(F)c6)c(Cl)c5)c4c3)o2)CC1`, the inhibition in test [1] came out at 9.56%; in test [2], 5.35%; in test [3], 4.93%; in [4] it was 7.98%; in test [5], 8%; in test [6], 6.28%. Also, the inhibition in [7] came out at 8.16%; in test [8], 8.11%; in test [9], 9.49%; in [10] it was 0.51%.

For the molecule `CCn1c(-c2nonc2N)nc2ccccc21`, the inhibition in test [1] was found to be 22.5%; in test [2], 4.06%; in test [3], 4.74%; in test [4], 5.52%; in [5], 13.2%; in test [6], 5.56%. Further, the inhibition in test [7] was 7.11%; in test [8] it was 6.31%; in test [9], 5.79%; in [10], -1.3%.

For `COc1cccc(-c2c[nH]c3c(N/N=C/c4ccncc4)ncnc23)c1`, the inhibition in [1] is 74.5%; in [2], 1.76%; in test [3], 6.21%; in test [4], 17.5%; in test [5] it was 61.9%; in test [6], 5.59%. Moreover, the inhibition in test [7] amounted to 15.2%; in test [8], 4.97%; in test [9], 13.2%; in [10], 2.3%.

On to `CC(=O)Nc1cccc(C#Cc2cncnc2Nc2ccc(OCc3cccc(F)c3)c(Cl)c2)c1`, for which the inhibition in [1] came out at 2.59%; in [2], 2.07%; in test [3] it was 3.13%; in [4], 2.21%; in test [5], 3.87%; in test [6], 3.97%. Besides, the inhibition in test [7] turned out to be 5.79%; in [8], 4.97%; in test [9], 2.1%; in test [10], 1.4%.

Turning to `COc1ccc(-c2oc3ncnc(N)c3c2-c2ccc(NC(=O)Nc3cc(C(F)(F)F)ccc3F)cc2)cc1`, the inhibition in test [1] was determined as 10.1%; in [2], 6.74%; in test [3] it was 7.26%; in [4], 6.56%; in test [5], 6.71%; in test [6], 12.5%. Further, the inhibition in test [7] is 19.3%; in test [8] it was 12.7%; in [9] it was 18.3%; in test [10], 0.51%.

Regarding `COc1ccc2[nH]c3c4[nH]c5ccc(OC)cc5c4c4c(c3c2c1)C(=O)NC4=O`, the inhibition was determined as 88.4% in [1]; 4.86% in [2]; 7.06% in [3]; 81.3% in test [4]; 84.8% in test [5]; 13% in test [6]. Also, the inhibition was determined as 42% in [7], 14.2% in test [8], 42.4% in test [9] and 4.27% in test [10].

In the case of `COc1cc(/C=N/Nc2ncnc3[nH]ncc23)ccc1O`, the inhibition in [1] is 38.5%; in [2] it was 3.54%; in [3], 3.75%; in test [4], 6.75%; in [5], 25.1%; in test [6] it was 6.37%. For the same molecule, the inhibition in test [7] is 19.5%; in [8] it was 5.9%; in test [9] it was 15.1%; in test [10] it was -1.06%.

In the case of `Fc1ccc(-c2nn3ncccc3c2-c2ccnc(Nc3ccc4c(c3)OCCO4)n2)cc1`, the inhibition in [1] worked out at 73.2%; in [2], 5.8%; in test [3] it was 11.7%; in test [4], 16.4%; in test [5], 65.2%; in test [6], 3.27%. Also, the inhibition in test [7] is 5.1%; in [8] it was 3.68%; in test [9], 3.21%; in test [10] it was -0.01%.

Turning to `Cc1ccc(O)cc1Nc1ccnc2cc(-c3ccccn3)ccc12`, the inhibition in test [1] is 75.5%; in test [2], 6.05%; in test [3], 4.87%; in [4] it was 21.3%; in [5], 65.2%; in test [6], 7.99%. In addition, the inhibition in test [7] is 8.81%; in test [8], 8.56%; in test [9], 6.61%; in test [10], -2.79%.

On to `CN(C)CCOc1ccc(-c2nc(-c3ccncc3)c(-c3ccc4c(c3)CC/C4=N\O)[nH]2)cc1`, for which the inhibition in test [1] is 47.2%; in test [2], 4.37%; in test [3], 3.23%; in test [4] it was 8.74%; in test [5] it was 37.3%; in test [6], 4.67%. The inhibition was 6.56% in [7], 4.63% in [8], 4.58% in test [9] and -1.19% in [10].

On to `COC(=O)Nc1nc2ccc(S(=O)(=O)c3ccc(NC(=O)Nc4cc(C(F)(F)F)ccc4F)cc3)cc2[nH]1`, for which the inhibition in test [1] came out at 6.09%; in test [2] it was 2.83%; in [3], 2.72%; in test [4], 5.17%; in [5], 8.15%; in test [6], 3.71%. For the same molecule, the inhibition in test [7] was determined as 4.43%; in [8], 4%; in test [9], 3.06%; in [10] it was 0.89%.

For `CCn1c(-c2nonc2N)nc2cnc(Oc3cccc(NC(=O)c4ccc(N(C)C)cc4)c3)cc21`, the inhibition is 29.4% in [1]; 1.11% in test [2]; 2.61% in test [3]; 3.19% in test [4]; 28.2% in test [5]; -0.06% in [6]. Besides, the inhibition was 1.47% in test [7], 0.98% in test [8], 2.32% in test [9] and -1.48% in test [10].

`CCn1c(-c2nonc2N)nc2c(C#CC(C)(C)O)ncc(OC3CCNCC3)c21`: the inhibition was determined as 6.21% in [1]; 1.98% in [2]; 3.44% in [3]; 4.48% in test [4]; 5.83% in [5]; 1.6% in test [6]. The inhibition in [7] turned out to be 4.54%; in [8], 3.55%; in [9] it was 6.04%; in test [10], 0.64%.

In the case of `Fc1ccc(-c2cc(-c3c[nH]nc3-c3ccccn3)ccn2)cc1`, the inhibition worked out at 59.6% in [1]; 5.25% in test [2]; 3.85% in test [3]; 10.7% in test [4]; 44.4% in test [5]; 4.5% in [6]. Besides, the inhibition is 6.92% in test [7], 6.43% in test [8], 7.79% in test [9] and -0.73% in test [10].

With `CS(=O)(=O)CCNCc1ccc(-c2ccc3ncnc(Nc4ccc(OCc5ccccc5)c(C(F)(F)F)c4)c3c2)o1`, the inhibition in [1] worked out at 4.73%; in test [2], 3.83%; in test [3] it was 3.81%; in [4], 5.41%; in test [5], 5.83%; in [6] it was 2.67%. For the same molecule, the inhibition in [7] was 3.71%; in test [8], 4.04%; in test [9], 4.03%; in test [10] it was -1.35%.

With `CNC(=O)c1cc(-c2ccc(F)cc2)cc(-c2ccc(S(=O)(=O)N3CCCC3)cc2)c1N`, the inhibition in test [1] came to 7.55%; in test [2], 2.79%; in test [3], 4.52%; in test [4] it was 4.69%; in [5], 5.6%; in [6], 0.78%. In addition, the inhibition in [7] is 1.31%; in [8], 0.82%; in test [9] it was 1.3%; in [10], -0.65%.

For the molecule `O=C(O[C@H]1CN[C@H](C#Cc2cc3ncnc(Nc4ccc(Cc5ccccc5)cc4)c3s2)C1)N1CCOCC1`, the inhibition was -0.81% in [1]; 1.32% in [2]; 1.73% in [3]; 3.34% in [4]; 1.04% in test [5]; 1.14% in test [6]. Moreover, the inhibition in test [7] is 3.13%; in [8] it was 3.94%; in test [9] it was 3.64%; in [10] it was -0.29%.

For `c1ccc(-c2nc3n(c2-c2ccc4c(c2)OCO4)CCC3)nc1`, the inhibition in test [1] worked out at 6.59%; in test [2] it was 1.98%; in [3], 1.68%; in [4], 3.49%; in test [5], 6.24%; in test [6], 0.85%. The inhibition in test [7] is 1.63%; in [8], 1.29%; in [9] it was 1.9%; in [10], 0.34%.

For `CCN1CCC(CC(=O)Nc2n[nH]c3nnc(-c4cccc(F)c4F)cc23)CC1`, the inhibition is 3.87% in test [1]; 2.23% in test [2]; 2.45% in test [3]; 3.67% in test [4]; 4.07% in test [5]; 2.83% in test [6]. For the same molecule, the inhibition came to 6.13% in test [7], 3.62% in test [8], 5.19% in test [9] and 0.66% in [10].
